High-throughput results from PubChem BioAssay.
Compounds with a hit are over-represented: about 5.9% of the library has one in this group of screens.
HepG2 tox – qHTS for Inhibitors of TGF-b: Cytotox Counterscreen | HepG2 CAGA-GFP viability, ATP luminescence, 18 h | Potency, µM (doses to about 46.1 µM), without a hit: at the highest dose activity change, negative = cytotoxicity, hits mostly cytotoxic | hit rate 0.76% among 410,000 | AID 588856, 2011
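CellTiter-Glo luminescence gave cytotoxicity after 18 hours at 37 degrees C. The cells were HepG2 CAGA-GFP in 1% FBS DMEM, stimulated with 500 pg/mL TGF-beta after compound addition. %Activity was normalised to no-cell wells (complete cell-killing) and DMSO (no toxicity), and curves were fitted and classified.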
TGFb SMAD3 inh – qHTS for Inhibitors of TGF-b. hit rate 1.2% among 410,000. Potency, µM (highest dose often 46.1 µM), without a hit: at the highest dose activity, negative = inhibition, actives largely listed as inhibitors. HepG2 CAGA-GFP TGF-b/SMAD3 reporter, GFP fluorescence, 18 h; TGF-beta stimulated, 500 pg/mL final; also: % is scaled to controls: 0 for no effect and ±100 for the full control effect; nearly all actives have a fitted effect of over 65% in size
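Cell-based qHTS in HEPG2 carrying a CAGA-GFP Smad reporter; compounds added before 500 pg/mL final TGF-beta, 18 h incubation at 37 degrees C, GFP fluorescence quantified per cell by imaging cytometry.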
ATXN viability – Viability Counterscreen for Primary qHTS for Inhibitors of ATXN expression; S2 cells (HEK-293 line with an ATXN2-luciferase reporter) viability, CellTiter-Fluor protease fluorescence, 24 h; Potency, µM (titrated, usually from 56.7 µM), hits mostly cytotoxic; hit rate 0.49% among 400,000; also: nearly all actives have a fitted effect of over 40% in size
ATXN2 expr inh – Primary qHTS for Inhibitors of ATXN expression. HEK-293 ATXN2-luciferase reporter, luminescence, 24 h. Potency, µM (highest dose often 57 µM), for the others: at the top dose activity change, negative = inhibition, usual class: inhibitors. hit rate 0.72% among 360,000. AID 1745845, 2022; also: % is scaled to controls: 0 for no effect and ±100 for the full control effect; nearly all actives have a fitted effect of over 55% in size
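ATXN2-luciferase reporter cells (luciferase flanked by upstream and downstream ATXN2 gene portions) were treated 24 h at 37 °C with compounds at up to 57 uM. SteadyGlo luminescence gave expression; GF-AFC fluorescence gave viability.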
KB-3-1 cytotox – qHTS assay for MDR1-selective chemotherapeutics: Primary screen using the parental adenocarcinoma cell KB-3-1 | Potency, µM (doses to about 46.1 µM), hits mostly cytotoxic | hit rate 1.4% among 400,000 | KB-3-1 viability, CellTiter-Glo ATP luminescence, 72 h; also: % is scaled to controls: 0 for no effect and ±100 for the full control effect; nearly all actives have a fitted effect of over 60% in size
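Viability of parental KB-3-1 cells, measured by CellTiter-Glo luminescence, followed a 72 h incubation at 37 °C with pinned compounds in phenol-red-free DMEM containing 10% FBS.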
KB-V1 MDR tox – qHTS assay for MDR1-selective chemotherapeutics: Primary screen using the drug-selected MDR subline cells KB-V1; KB-V1 MDR cells viability, CellTiter-Glo, 72 h; Potency, µM (doses to about 46.1 µM), hits mostly cytotoxic; hit rate 3.4% among 400,000; AID 1347076, 2019; also: % is scaled to controls: 0 for no effect and ±100 for the full control effect; nearly all actives have a fitted effect of over 60% in size
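KB-V1 cells (P-gp-expressing MDR subline of KB-3-1) in phenol-red-free DMEM with 10% FBS were exposed to library compounds over a concentration series for 72 h at 37 degrees C. Viability read by CellTiter-Glo luminescence; concentration-effect curves fitted after normalization.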
Starred values were filed as active, the others as inactive; i = inactive; ? = inconclusive; . = no result shown; ! = not confirmed by another sample; [ ] = dose if it differs, or a comment. Calls follow the shape of the dose curve; as a rule, active = well fitted curve in the direction sought with a large enough effect; inconclusive = small, poorly fitted or top-dose-only effect, or another doubt; inactive = no such curve, though single readings can be large; an effect the other way counts as inactive or inconclusive. Potency is read from the fitted curve at half-maximal effect.

SMILES | HepG2 tox | TGFb SMAD3 inh | ATXN viability | ATXN2 expr inh | KB-3-1 cytotox | KB-V1 MDR tox
O=C(Nc1cc(Cl)cc(Cl)c1)c1ccc(F)c(S(=O)(=O)N2CCc3ccccc32)c1 | -76% | 4µM* | . | . | . | .
O=C(COc1ccccc1)Nc1ccc2nc(SCC(=O)N3CCc4ccccc43)sc2c1 | 1% | 10% | i | 4% | i | i
CCSc1ncc(Cl)c(C(=O)Nc2sc3c(c2C(=O)NCCOC)CCCC3)n1 | -1% | 7% | . | . | i | i
COc1ccc(-c2cc(C(=O)N3CCc4c(cnc(C)c4CNC(=O)c4ccsc4)C3)[nH]n2)cc1 | . | . | i | . | . | .
CCNC(=O)Nc1ccc2ncc(Nc3ccc(C)cc3)nc2n1 | . | . | . | -24% | . | .
Cc1nc2cccnc2n1C1CCN(C(=O)Nc2ccccc2)CC1 | -15% | 13% | i | 8% | i | i
CCOC(=O)/C(=C/c1ccc(OC(=O)c2ccncc2)cc1)C(C)=O | -2% | -8% | i | -11% | i | i
Cc1cccc2c(=O)cc(CSc3ccccc3NC(=O)c3cccc(Cl)c3)[nH]c12 | -28% | -32% | 32µM* | -8% | i | i
Nc1nc(Cl)cc(N2CCC(c3cc(-c4ccc(Cl)cc4)n[nH]3)CC2)n1 | 11µM* | 11µM* | ? | 25µM* | ? | 15µM*
Cc1ccc2nc(-c3ccccc3)cn2c1 | -61% | -6% | i | 5µM* | 12µM* | 10µM*
COc1ccc(-c2cc(C(=O)O)c3ccccc3n2)c(OC)c1 | 3% | 8% | i | -3% | i | i
CCc1ccc(OCC(=O)NC(NC(=S)Nc2ccc(Cl)cc2)C(Cl)(Cl)Cl)cc1 (stereo not given) | 8.9µM* | 7.1µM* | . | ? | 8.2µM* | 3.7µM*
O=Cc1cccnc1SCc1ccccc1 | -35% | 20% | ? | 19% | ? | 15µM*
CSc1ccc(CNC(=O)c2cc3c(=O)n(Cc4ccco4)ccc3nc2C)cc1 | -43% | 11µM* | . | . | . | .
COc1ccc(NC(=O)C(Cc2c[nH]c3ccccc23)NC(=O)OC(C)(C)C)cc1 (stereo not given) | -5% | -13% | ? | 8% | i | ?
CC[C@@]1(c2ccccc2OC)ON(c2ccccc2C(F)(F)F)C1=O | 14µM* | ? | . | 22µM* | ? | ?
O=C(Nc1ccccc1C(=O)N1CCCC1)c1cccc(S(=O)(=O)N2CCCCCC2)c1 | 5% | -20% | i | 2% | i | i
COc1ccccc1/C=C/C1(C(=O)NC2CCCC2)CC(=O)N1c1ccc(F)cc1 (stereo not given) | -27% | ? | . | 18µM* | i | ?
Oc1ccc(NC(=S)N=Nc2c(O)[nH]c3ccccc23)cc1 | -15% | ? | ? | -16%[11.3 µM] | i | i
Cc1ccc(S(=O)(=O)CC(CN2CCCCC2)N2CCCCC2)cc1 (stereo not given) | -93% | 16µM* | i | ? | ? | i
CCCNS(=O)(=O)c1ccc(CCC(=O)Nc2cc(Cl)ccc2Oc2ccccc2)cc1 | 1% | -17% | ? | -28% | i | 8.2µM*
Cc1ccccc1C(=O)Nc1nnc(S(=O)(=O)N2CCc3ccccc32)s1 | -40% | ? | i | 13% | i | i
O=C(C1CC12CCN(Cc1cccc3cccnc13)CC2)N1CCN(Cc2cccs2)CC1 (stereo not given) | . | . | i | . | . | .
O=C(NCc1ccccc1)c1cc(C2COCCN2C(=O)OCCF)on1 (stereo not given) | -1% | -5% | i | 5% | i | i
CCOC(=O)[C@]12CCCC=C1N(Cc1cccc3ccccc13)C(=O)[C@H](CC(=O)NCc1cccs1)C2 | . | . | ? | -38% | ? | 16µM*
SMILES | HepG2 tox | TGFb SMAD3 inh | ATXN viability | ATXN2 expr inh | KB-3-1 cytotox | KB-V1 MDR tox
COc1ccc(S(=O)(=O)NCCc2sc(C)nc2C)cc1F | -35% | -22% | i | -19% | ? | 16µM*
Cc1ccc(C)c(CSc2nc3ncccc3[nH]2)c1 | -23% | -18% | . | . | . | .
Cc1cccc(OCCNc2cc(N3CCN(CCO)CC3)ccc2[N+](=O)[O-])c1 | -43% | 1% | ? | -18% | i | 18µM*
C=CCn1c(N)c(C(=O)Nc2cccc(C)c2)c2nc3ccccc3nc21 | -11% | -36% | i | -6% | i | 21µM*
O=c1cc(CSc2ccc(Cl)cc2)nc(-c2ccccc2)[nH]1 | -20% | -18% | i | -14% | i | i
CN(CCCC(=O)O)c1ccc(N=Nc2ccc([N+](=O)[O-])cc2)cc1 | -27% | -3% | 14µM* | . | ? | i
C=C[C@@H]1c2ccccc2N(S(=O)(=O)c2ccc(C)cc2)[C@H](c2ccc(OC(C)=O)cc2)C1(C#N)C#N | -45% | ? | ? | ? | 18µM*! | ?
CC(=O)Nc1cccc(-c2ccnc3c2CC(C(=O)Nc2cccc(NS(C)(=O)=O)c2)O3)c1 (stereo not given) | -45% | 0% | i | 7% | i | i
O=C1NC(Cc2ccc(O)cc2)c2nc3ccc(F)cc3c(=O)n2-c2cc3ccccc3cc21 (stereo not given) | -28% | ? | 14µM* | ? | 13µM* | ?
Cc1cc(Cl)ccc1NC(=O)CS(=O)(=O)c1cccc2nsnc12 | -22% | -3% | i | -7% | i | ?
Cn1c(-c2ccc(F)cc2)cnc1NCc1ccc(F)cc1 | -29% | -7% | i | 4% | i | i
COc1ccc(NC(=O)CSc2nc(=O)n(CCN3CCOCC3)c3c2CCCC3)c(OC)c1 | -1% | -19% | i | -3% | i | 8.2µM*
C=C1C(=O)O[C@@H]2[C@H]1CC[C@H](C)[C@]1(O)CCC(=O)[C@@]21C | 4% | ? | ? | -18% | ? | i
COc1ccc(Cn2c(=O)[nH]c3cc(C(=O)N4CCN(c5ccccc5OC)CC4)ccc3c2=O)cc1 | 5% | -28% | i | -21% | 21µM* | ?
Cc1ccccc1NC(=O)CSc1nc2c(oc3ccccc32)c(=O)n1-c1ccccc1F | -31% | ? | i | 10% | i | i
Cn1c(N2CCCCC2)nc2c1c(=O)n(Cc1cccc(Br)c1)c(=O)n2C | 3% | 2% | ? | 10% | i | 10µM*
NC1=NC[C@H](c2ccccc2)N1CCCCC1CCCCC1 | -72% | ? | ? | -13% | ? | i
